# According to PubChem BioAssay:
# For part of these data: Entries with a potency or affinity are not part of this list. Calls of active or inactive are those of the source.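 Rule for the calls, unless noted: active = primary screen hit whose fluorescence ratio, in both repeats, exceeds the weak agonist control mean by 3 SD; inactive = the rest.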
# Columns and labels:
# [1] = tested on: TRPC4 beta (transient receptor potential cation channel C4), mouse; assay: TRPC4 cation channel opening, retest – cell-based, Fluo4 calcium, HEK293 TRPC4beta/mu-opioid, duplicates, 10 µM, confirmation (AID 2426;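 active = fluorescence ratio normalized to control raised more than 50% in primary screen plus both repeat runs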;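 for activation: percent rise of integrated ratio over buffer wells lacking compound which define 0%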); conditions: Fluo4 calcium fluorescence, at 10 µM; active compounds read high
# [2] = tested on: transient receptor potential cation channel C4 beta (TRPC4), mouse; assay: TRPC4 cation channel opening, second retest – cell-based, second round, Fluo4, HEK293 TRPC4beta/mu-opioid, 1 µM, confirmation (AID 2461;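 active = primary screen active and over 50% activation in each of two duplicate runs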); conditions: Fluo4 calcium fluorescence, at 1 µM; active compounds read high
# [3] = tested on: TRPC4 (transient receptor potential cation channel C4 beta), mouse; assay: potentiation of DAMGO EC20 TRPC4 response – cell-based, second round, Fluo-4, HEK293 TRPC4beta/mu-opioid, 1 µM, confirmation (AID 2554); conditions: DAMGO EC20, Fluo-4 calcium flux, at 1 µM; active compounds read high
# [4] = tested on: TRPC4 beta (transient receptor potential cation channel C4), mouse; assay: potentiation of DAMGO EC20 TRPC4 response – cell-based, Fluo-4, HEK293 TRPC4beta/mu-opioid, confirmation (AID 2555;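 active = primary screen hit whose calcium fluorescence ratio, in both repeats, exceeds the weak agonist control mean by 3 SD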); conditions: DAMGO EC20, Fluo-4 calcium flux, at 10 µM; active compounds read high
# [5] = target: Short transient receptor potential channel 4 (Mus musculus) (UniProt Q9QUQ5); assay: blockers of DAMGO-evoked TRPC4 calcium flux – cell-based, Fluo4, HEK293 TRPC4beta/mu-opioid, confirmation (AID 2636;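 active = calcium signal cut by more than 3 SD below the full-agonist control yet still positive, in both repeats and the earlier primary screen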); conditions: at 10 µM; active compounds read high
# [6] = target: Short transient receptor potential channel 4 (Mus musculus) (UniProt Q9QUQ5); assay: blockers of DAMGO-evoked TRPC4 calcium flux – cell-based, second round, Fluo4, HEK293 TRPC4beta/mu-opioid, 1 µM, confirmation (AID 2637;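 active = calcium signal ratio cut to more than 3 SD under the fully stimulated control mean yet still positive, in both repeats and the primary screen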); conditions: at 1 µM; active compounds read high
# [7] = target: Short transient receptor potential channel 4 (Mus musculus) (UniProt Q9QUQ5); assay: calcium entry via TRPC4 opening agents – cell-based, HEK293 TRPC4/mu-opioid, Fluo-4 calcium, dose response (AID 434937;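 active = primary screen activator hit with a dose response curve and TRPC4 channel activation at any tested dose; inactive = no activation, no dose response, or not a primary hit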)
# [8] = target: Short transient receptor potential channel 4 (Mus musculus) (UniProt Q9QUQ5); assay: potentiation of DAMGO-evoked TRPC4 calcium signal – cell-based, HEK293 TRPC4/mu-opioid, Fluo-4 calcium, EC20 DAMGO, dose response (AID 434941;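 active = earlier screen potentiator hit that boosts the TRPC4 ion channel at some dose, with a dose response; inactive = no potentiation, no dose response, or not a prior hit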;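 note: calcium entry triggered by an EC20 dose of DAMGO at the co-expressed mu-opioid receptor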)
# [9] = target: Short transient receptor potential channel 4 (Mus musculus) (UniProt Q9QUQ5); assay: block of DAMGO-driven TRPC4 calcium entry – cell-based, HEK293 TRPC4/mu-opioid, Fluo-4 calcium, dose response (AID 434942;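 active = primary screen inhibitor hit that blocks the TRPC4 channel at some tested dose, yielding a dose curve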)
# [10] = target: Short transient receptor potential channel 6 (Mus musculus) (UniProt Q61143); assay: TRPC6 blockade by TRPC4 inhibitor hits – cell-based, HEK293, membrane potential dye, duplicate, selectivity assay for TRPC4 inhibitor project, confirmation (AID 434948;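 active = active in primary screen and both duplicates, each dropping signal beyond three positive-control SD with fluorescence still positive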); conditions: HEK293 TRPC6, membrane potential dye fluorescence, at 10 µM, stimulated with maximal-effect acetylcholine; active compounds read high
# [11] = target: Short transient receptor potential channel 6 (Mus musculus) (UniProt Q61143); assay: TRPC6 opening by TRPC4 activator hits – cell-based, HEK293, membrane potential dye, duplicate, selectivity assay for TRPC4 activator project, confirmation (AID 434950;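 active = membrane potential signal rise above negative control mean plus 3 SD in both duplicates, also active in the earlier TRPC4 screen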;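 for activation: 0% = buffer only wells and 100% = acetylcholine maximal-effect wells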); conditions: HEK293 TRPC6, membrane potential fluorescence, at 10 µM; activation: active compounds read high; outcome: activation
# [12] = target: Short transient receptor potential channel 6 (Mus musculus) (UniProt Q61143); assay: positive modulators of mouse TRPC6 channel – HEK293 cells, membrane potential dye, duplicate, selectivity assay for TRPC4 potentiator project, confirmation (AID 434952;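 active = compound raising the membrane signal above positive-control mean plus 3 SD in both repeats, and a primary screen hit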); conditions: HEK293 TRPC6, membrane potential dye fluorescence, at 10 µM, maximal acetylcholine added after compound; active compounds read high
# [13] = target: Short transient receptor potential channel 4 (Mus musculus) (UniProt Q9QUQ5); assay: calcium flux activators in TRPC4/5HT1a cells, counter-screen for TRPC4 activator project, cell-based, second counter screen, HEK293 TRPC4/5HT1a, Fluo-4 (AID 434977;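 active = calcium signal rise above buffer-control mean plus 5 SD in both duplicates, and also a hit in the primary screen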;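 for activation: plate controls were assay buffer for no effect and maximal serotonin response for full effect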); conditions: Fluo-4 calcium flux, at 10 µM; active compounds read high
# [14] = serotonin-gated TRPC4 signal block – cell-based, second counter screen, HEK293 TRPC4/5HT1a, Fluo-4, counter-screen for TRPC4 inhibitor project, confirmation (AID 434978;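 active = primary screen active whose calcium signal fell more than 3 SD beyond the full-serotonin control mean in both duplicate plates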;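 note: serotonin given first at submaximal then at maximal dose after compound preincubation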); conditions: Fluo-4 calcium flux, at 10 µM, serotonin added to trigger calcium flux; active compounds read high
# [15] = tested on: TRPC4 (mouse), co-expressed with 5HT1a in HEK293; assay: enhancement of serotonin-evoked TRPC4 response – cell-based, second counter screen, HEK293 TRPC4/5HT1a, Fluo-4, counter-screen for TRPC4 potentiator project, confirmation (AID 434979;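 active = signal rise over 3 SD above mean of control wells given weak agonist, in both repeats and first screen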); conditions: Fluo-4 calcium flux, at 10 µM, serotonin added at its EC20 dose; active compounds read high
# [16] = nonspecific calcium rise without TRPC4 – cell-based, HEK293 mu-opioid receptor line, counter-screen for TRPC4 activator project, confirmation (AID 449723;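 active = hit in primary screen, with calcium signal over 5 SD above buffer well mean in both duplicates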;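 note: counter screen cells carry the mu-opioid receptor alone and lack TRPC4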); conditions: HEK293 mu-opioid cells, Fluo-4 calcium fluorescence, at 10 µM; active compounds read high
# [17] = nonspecific potentiation of DAMGO calcium response – cell-based, HEK293 mu-opioid receptor line, counter-screen for TRPC4 allosteric potentiator project, confirmation (AID 449724;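 active = calcium signal rise more than 3 SD above the low-dose agonist control mean, in both duplicate plates and the primary screen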); conditions: HEK293 mu-opioid receptor cells, Fluo-4 calcium flux, at 10 µM, compound added before EC20 DAMGO stimulus; active compounds read high
# Sequence of Short transient receptor potential channel 4 (Mus musculus) (Q9QUQ5 whole entry, looked up): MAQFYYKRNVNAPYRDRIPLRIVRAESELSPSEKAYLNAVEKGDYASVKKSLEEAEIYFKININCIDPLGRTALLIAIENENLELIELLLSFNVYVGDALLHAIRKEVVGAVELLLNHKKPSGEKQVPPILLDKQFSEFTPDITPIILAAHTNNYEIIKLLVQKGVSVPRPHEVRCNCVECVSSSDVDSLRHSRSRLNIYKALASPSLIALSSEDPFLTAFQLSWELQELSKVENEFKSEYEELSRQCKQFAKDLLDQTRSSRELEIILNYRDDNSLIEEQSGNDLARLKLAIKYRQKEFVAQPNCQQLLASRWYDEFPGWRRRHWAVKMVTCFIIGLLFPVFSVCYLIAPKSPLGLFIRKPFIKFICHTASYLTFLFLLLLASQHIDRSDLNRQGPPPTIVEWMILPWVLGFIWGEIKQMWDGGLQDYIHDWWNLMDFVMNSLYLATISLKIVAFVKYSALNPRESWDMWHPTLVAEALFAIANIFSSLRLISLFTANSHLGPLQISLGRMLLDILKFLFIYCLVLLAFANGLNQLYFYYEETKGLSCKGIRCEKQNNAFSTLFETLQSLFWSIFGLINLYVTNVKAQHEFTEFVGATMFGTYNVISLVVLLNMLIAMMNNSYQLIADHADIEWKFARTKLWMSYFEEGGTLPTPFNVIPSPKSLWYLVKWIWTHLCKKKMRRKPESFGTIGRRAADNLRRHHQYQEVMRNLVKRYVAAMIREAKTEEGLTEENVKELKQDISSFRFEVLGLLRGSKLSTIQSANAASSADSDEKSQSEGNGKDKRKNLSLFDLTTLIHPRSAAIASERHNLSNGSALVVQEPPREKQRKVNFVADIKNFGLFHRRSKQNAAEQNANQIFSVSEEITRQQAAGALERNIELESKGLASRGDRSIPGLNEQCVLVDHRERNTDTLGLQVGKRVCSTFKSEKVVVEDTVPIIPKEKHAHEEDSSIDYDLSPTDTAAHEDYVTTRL
# Sequence of Short transient receptor potential channel 6 (Mus musculus) (Q61143 whole entry, looked up): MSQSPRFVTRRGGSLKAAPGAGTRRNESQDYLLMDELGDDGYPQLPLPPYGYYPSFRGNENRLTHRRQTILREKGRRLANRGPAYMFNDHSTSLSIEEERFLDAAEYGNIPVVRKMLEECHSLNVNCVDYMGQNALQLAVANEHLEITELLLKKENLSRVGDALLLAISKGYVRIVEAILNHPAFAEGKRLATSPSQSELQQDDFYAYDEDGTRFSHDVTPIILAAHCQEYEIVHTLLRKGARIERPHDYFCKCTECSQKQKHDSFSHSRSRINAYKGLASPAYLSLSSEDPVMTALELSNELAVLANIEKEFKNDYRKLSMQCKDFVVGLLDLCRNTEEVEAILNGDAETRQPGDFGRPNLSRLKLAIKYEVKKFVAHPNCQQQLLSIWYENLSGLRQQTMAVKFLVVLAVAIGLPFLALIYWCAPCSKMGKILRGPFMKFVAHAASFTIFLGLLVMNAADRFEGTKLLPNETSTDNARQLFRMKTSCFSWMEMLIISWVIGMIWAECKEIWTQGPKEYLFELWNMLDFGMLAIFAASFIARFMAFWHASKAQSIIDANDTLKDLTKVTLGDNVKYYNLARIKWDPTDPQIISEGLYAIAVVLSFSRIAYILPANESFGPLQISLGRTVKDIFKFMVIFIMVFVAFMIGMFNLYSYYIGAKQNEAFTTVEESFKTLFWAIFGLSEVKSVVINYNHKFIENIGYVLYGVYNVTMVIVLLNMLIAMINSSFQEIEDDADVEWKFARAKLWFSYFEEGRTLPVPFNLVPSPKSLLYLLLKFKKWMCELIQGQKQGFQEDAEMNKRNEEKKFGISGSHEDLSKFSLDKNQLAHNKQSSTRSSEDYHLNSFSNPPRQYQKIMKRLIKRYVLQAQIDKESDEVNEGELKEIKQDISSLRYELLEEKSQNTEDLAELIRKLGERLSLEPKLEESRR
compound,measurement,setting,value
COC(=O)[C@@]12CCCCN1[C@H](c1ccc(-c3ccccc3)cc1)[C@@H]1C(=O)N(C)C(=O)[C@@H]12,outcome,[1],inactive
same,outcome,[2],inactive
same,outcome,[3],inactive
same,outcome,[4],inactive
same,outcome,[5],inactive
same,outcome,[6],inactive
same,outcome,[7],inactive
same,outcome,[8],inactive
same,outcome,[9],inactive
same,outcome,[10],inactive
same,outcome,[11],inactive
same,outcome,[12],inactive
same,outcome,[13],inactive
same,outcome,[14],inactive
same,potentiation,[15],20.4% (active)
same,outcome,[16],inactive
same,outcome,[17],inactive
Fc1ccc(Nc2ncnc3sc4c(c23)CCC4)cc1,outcome,[1],inactive
same,outcome,[2],inactive
same,potentiation,[3],22% (active)
same,outcome,[4],inactive
same,outcome,[5],inactive
same,outcome,[6],inactive
same,outcome,[7],inactive
same,outcome,[8],inactive
same,outcome,[9],inactive
same,outcome,[10],inactive
same,outcome,[11],inactive
same,outcome,[12],inactive
same,outcome,[13],inactive
same,outcome,[14],inactive
same,potentiation,[15],50% (active)
same,outcome,[16],inactive
same,outcome,[17],inactive
Cc1cc(C)c(S(=O)(=O)N2CCN(C)CC2)c(C)c1,outcome,[1],inactive
same,outcome,[2],inactive
same,potentiation,[3],9% (active)
same,outcome,[4],inactive
same,outcome,[5],inactive
same,outcome,[6],inactive
same,outcome,[7],inactive
same,outcome,[8],inactive
same,outcome,[9],inactive
same,outcome,[10],inactive
same,outcome,[11],inactive
same,outcome,[12],inactive
same,outcome,[13],inactive
same,outcome,[14],inactive
same,potentiation,[15],12.4% (active)
same,outcome,[16],inactive
same,outcome,[17],inactive
C=CCc1cc(Cl)ccc1OCCCn1ccnc1,outcome,[1],inactive
same,outcome,[2],inactive
same,potentiation,[3],9% (active)
same,outcome,[4],inactive
same,outcome,[5],inactive
same,outcome,[6],inactive
same,outcome,[7],inactive
same,outcome,[8],inactive
same,outcome,[9],inactive
same,outcome,[10],inactive
same,outcome,[11],inactive
same,outcome,[12],inactive
same,outcome,[13],inactive
same,outcome,[14],inactive
same,outcome,[15],inactive
same,outcome,[16],inactive
same,outcome,[17],inactive
CCOC(=O)c1c(-c2ccc(OC)cc2)oc2ccc(O)cc12,outcome,[1],inactive
same,outcome,[2],inactive
same,outcome,[3],inactive
same,outcome,[4],inactive
same,outcome,[5],inactive
same,outcome,[6],inactive
same,outcome,[7],inactive
same,outcome,[8],inactive
same,outcome,[9],inactive
same,outcome,[10],inactive
same,outcome,[11],inactive
same,outcome,[12],inactive
same,outcome,[13],inactive
same,outcome,[14],inactive
same,outcome,[15],inactive
same,outcome,[16],inactive
same,outcome,[17],inactive
O=C(Cc1ccccc1)Nc1cccc(NC(=O)c2cccs2)c1,outcome,[1],inactive
same,outcome,[2],inactive
same,outcome,[3],inactive
same,outcome,[4],inactive
same,outcome,[5],inactive
same,outcome,[6],inactive
same,outcome,[7],inactive
same,outcome,[8],inactive
same,outcome,[9],inactive
same,outcome,[10],inactive
same,outcome,[11],inactive
same,outcome,[12],inactive
same,outcome,[13],inactive
same,outcome,[14],inactive
same,outcome,[15],inactive
same,outcome,[16],inactive
same,outcome,[17],inactive
OC(CNCC1CCCO1)Cn1c2ccc(Br)cc2c2cc(Br)ccc21 (stereo not given),outcome,[1],inactive
same,outcome,[2],inactive
same,outcome,[3],inactive
same,outcome,[4],inactive
same,outcome,[5],inactive
same,outcome,[6],inactive
same,outcome,[7],inactive
same,outcome,[8],inactive
same,outcome,[9],inactive
same,outcome,[10],inactive
same,outcome,[11],inactive
same,outcome,[12],inactive
same,outcome,[13],inactive
same,outcome,[14],inactive
same,potentiation,[15],45.1% (active)
same,outcome,[16],inactive
same,outcome,[17],inactive
Cc1cccc(C)c1OCC(=O)N1CC2(C)CC1CC(C)(C)C2 (stereo not given),outcome,[1],inactive
same,outcome,[2],inactive
same,outcome,[3],inactive
same,outcome,[4],inactive
same,outcome,[5],inactive
same,outcome,[6],inactive
same,outcome,[7],inactive
same,outcome,[8],inactive
same,outcome,[9],inactive
same,outcome,[10],inactive
same,outcome,[11],inactive
same,outcome,[12],inactive
same,outcome,[13],inactive
same,outcome,[14],inactive
same,outcome,[15],inactive
same,outcome,[16],inactive
same,outcome,[17],inactive
CCN(CC)CCNc1ccc(Cl)cc1[N+](=O)[O-],outcome,[1],inactive
same,outcome,[2],inactive
same,potentiation,[3],31% (active)
same,outcome,[4],inactive
same,outcome,[5],inactive
same,outcome,[6],inactive
same,outcome,[7],inactive
same,outcome,[8],inactive
same,outcome,[9],inactive
same,outcome,[10],inactive
same,outcome,[11],inactive
same,outcome,[12],inactive
same,outcome,[13],inactive
same,outcome,[14],inactive
same,potentiation,[15],17.9% (active)
same,outcome,[16],inactive
same,outcome,[17],inactive
Cc1ccc(-c2ccc3c(c2)S(=O)(=O)c2ccccc2C3=O)cc1,outcome,[1],inactive
same,outcome,[2],inactive
same,outcome,[3],inactive
same,outcome,[4],inactive
same,outcome,[5],inactive
same,outcome,[6],inactive
same,outcome,[7],inactive
same,outcome,[8],inactive
same,outcome,[9],inactive
same,outcome,[10],inactive
same,outcome,[11],inactive
same,outcome,[12],inactive
same,outcome,[13],inactive
same,outcome,[14],inactive
same,outcome,[15],inactive
same,outcome,[16],inactive
same,outcome,[17],inactive
Cc1cc(N2CCCCC2)nc(NCc2ccccc2)n1,activation,[1],66% (active)
same,outcome,[2],inactive
same,outcome,[3],inactive
same,outcome,[4],inactive
same,outcome,[5],inactive
same,outcome,[6],inactive
same,outcome,[7],inactive
same,outcome,[8],inactive
same,outcome,[9],inactive
same,outcome,[10],inactive
same,activation,[11],68.5% (active)
same,outcome,[12],inactive
same,activation,[13],19.4% (active)
same,outcome,[14],inactive
same,outcome,[15],inactive
same,activation,[16],29.5% (active)
same,outcome,[17],inactive
Cc1ccc(C(=O)c2no[n+]([O-])c2C(=O)c2ccc(C)cc2)cc1,outcome,[1],inactive
same,outcome,[2],inactive
same,potentiation,[3],23% (active)
same,potentiation,[4],89% (active)
same,outcome,[5],inactive
same,outcome,[6],inactive
same,outcome,[7],inactive
same,outcome,[8],inactive
same,outcome,[9],inactive
same,outcome,[10],inactive
same,outcome,[11],inactive
same,outcome,[12],inactive
same,outcome,[13],inactive
same,outcome,[14],inactive
same,potentiation,[15],59.9% (active)
same,outcome,[16],inactive
same,outcome,[17],inactive
CCCCc1nnc(NC(=O)C2CCN(c3ncnc4sc(C)c(C)c34)CC2)s1,outcome,[1],inactive
same,outcome,[2],inactive
same,outcome,[3],inactive
same,outcome,[4],inactive
same,outcome,[5],inactive
same,outcome,[6],inactive
same,outcome,[7],inactive
same,outcome,[8],inactive
same,outcome,[9],inactive
same,outcome,[10],inactive
same,outcome,[11],inactive
same,outcome,[12],inactive
same,outcome,[13],inactive
same,outcome,[14],inactive
same,outcome,[15],inactive
same,outcome,[16],inactive
same,outcome,[17],inactive
CC1CCc2c(C(=O)N3CCN(S(=O)(=O)c4cccs4)CC3)csc2C1 (stereo not given),outcome,[1],inactive
same,outcome,[2],inactive
same,outcome,[3],inactive
same,potentiation,[4],22% (active)
same,outcome,[5],inactive
same,outcome,[6],inactive
same,outcome,[7],inactive
same,outcome,[8],inactive
same,outcome,[9],inactive
same,outcome,[10],inactive
same,outcome,[11],inactive
same,outcome,[12],inactive
same,outcome,[13],inactive
same,outcome,[14],inactive
same,outcome,[15],inactive
same,outcome,[16],inactive
same,outcome,[17],inactive
CCCCC(=O)Nc1cccc2c1C(=O)N(c1ccccc1)C2=O,outcome,[1],inactive
same,outcome,[2],inactive
same,outcome,[3],inactive
same,outcome,[4],inactive
same,outcome,[5],inactive
same,outcome,[6],inactive
same,outcome,[7],inactive
same,outcome,[8],inactive
same,outcome,[9],inactive
same,outcome,[10],inactive
same,outcome,[11],inactive
same,outcome,[12],inactive
same,outcome,[13],inactive
same,outcome,[14],inactive
same,outcome,[15],inactive
same,outcome,[16],inactive
same,outcome,[17],inactive
